Experiment in all cases: DAPPL (digital affinity profiling via proximity ligation, sequencing); 10 mM Tris-HCl pH 7.5, 50 mM NaCl, 1 mM DTT, 4% glycerol, room temperature, 30 min; GST-TFs on glutathione beads, 16-mer random dsDNA library, 0.1% formaldehyde crosslink after washing; high values mean tight binding
The target of one experiment is T1, FEV (Homo sapiens, UniProt Q99581 1-238).
T1 sequence: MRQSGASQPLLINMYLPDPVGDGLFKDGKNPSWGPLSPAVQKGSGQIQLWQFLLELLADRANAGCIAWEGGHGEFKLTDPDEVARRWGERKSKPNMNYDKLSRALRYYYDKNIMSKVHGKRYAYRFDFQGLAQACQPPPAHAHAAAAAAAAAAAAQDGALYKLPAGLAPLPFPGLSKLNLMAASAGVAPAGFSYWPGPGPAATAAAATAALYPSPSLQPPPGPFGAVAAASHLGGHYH
The note with it: protein: recombinant; tags: N-terminal GST; dsDNA, one strand shown. A digest of the protocol:
(§1)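 Binding signal is each hexamer's read frequency for a factor divided by its frequency in the tag-only sample. The factors were GST-fused human transcription factors from yeast, captured on glutathione beads, DNA-barcoded and pooled with that sample. Pools were incubated with 200 nmole of a random double-stranded 16-mer DNA library in Tris/NaCl/DTT/glycerol buffer at room temperature for 30 min, then washed, crosslinked with 0.1% formaldehyde, proximity-ligated with BsaI/T4 ligase (1 h, 37 °C), PCR-amplified and sequenced on an Illumina NextSeq500.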

The target of a further experiment is ETV5 (Homo sapiens, UniProt P41161 1-510). The note with it: protein: recombinant; tags: N-terminal GST; dsDNA, one strand shown. A digest of the protocol:
as §1

The target in another experiment is HSF1 (Homo sapiens, UniProt Q00613 1-529). The note with it: protein: recombinant; tags: N-terminal GST; chain copies: 3; dsDNA, one strand shown. A digest of the protocol:
as §1

The target in the next experiment is T2, SPIC (Homo sapiens, UniProt Q8N5J4 1-248).
T2 sequence: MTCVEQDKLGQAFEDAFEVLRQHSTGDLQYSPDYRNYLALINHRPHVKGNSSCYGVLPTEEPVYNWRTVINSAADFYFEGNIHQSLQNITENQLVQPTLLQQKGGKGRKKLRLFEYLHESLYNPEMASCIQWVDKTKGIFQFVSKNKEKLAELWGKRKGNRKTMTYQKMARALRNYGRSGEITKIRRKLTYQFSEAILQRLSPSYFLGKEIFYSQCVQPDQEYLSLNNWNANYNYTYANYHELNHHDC
To be noted: protein: recombinant; tags: N-terminal GST; dsDNA, one strand shown. A digest of the protocol:
as §1

Another experiment addresses ELF4 (Homo sapiens, UniProt Q99607 1-663). The note with it: protein: recombinant; tags: N-terminal GST; dsDNA, one strand shown. In a few lines:
as §1

In another experiment the target is T3, ELK4 (Homo sapiens, UniProt P28324-2 1-405).
T3 sequence: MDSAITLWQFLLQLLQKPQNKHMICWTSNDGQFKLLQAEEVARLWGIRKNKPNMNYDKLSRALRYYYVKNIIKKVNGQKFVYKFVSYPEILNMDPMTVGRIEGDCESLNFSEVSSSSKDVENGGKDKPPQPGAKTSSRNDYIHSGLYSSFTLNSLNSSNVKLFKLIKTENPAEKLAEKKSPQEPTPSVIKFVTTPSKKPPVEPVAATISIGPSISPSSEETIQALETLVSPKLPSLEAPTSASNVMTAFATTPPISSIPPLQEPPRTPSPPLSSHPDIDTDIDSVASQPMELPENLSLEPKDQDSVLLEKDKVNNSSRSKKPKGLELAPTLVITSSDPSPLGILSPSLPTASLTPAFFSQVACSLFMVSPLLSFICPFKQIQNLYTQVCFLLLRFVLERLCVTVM
To be noted: protein: recombinant; tags: N-terminal GST; dsDNA, one strand shown. A digest of the protocol:
as §1

For another experiment, the target named is T4, ETV2 (Homo sapiens, UniProt O00321 1-342).
T4 sequence: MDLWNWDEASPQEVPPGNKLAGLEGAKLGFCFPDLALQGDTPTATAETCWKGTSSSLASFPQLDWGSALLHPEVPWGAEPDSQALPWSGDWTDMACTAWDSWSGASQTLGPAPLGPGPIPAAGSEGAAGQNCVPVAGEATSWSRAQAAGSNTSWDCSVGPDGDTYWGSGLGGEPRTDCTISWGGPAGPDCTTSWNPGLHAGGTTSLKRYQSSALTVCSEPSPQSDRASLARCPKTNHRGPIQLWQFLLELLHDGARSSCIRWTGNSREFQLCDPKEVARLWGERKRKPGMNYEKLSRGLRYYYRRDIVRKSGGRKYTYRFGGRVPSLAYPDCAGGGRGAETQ
The note with it: protein: recombinant; tags: N-terminal GST; dsDNA, one strand shown. A digest of the protocol:
as §1

For another experiment, the target named is T5, ELF3 (Homo sapiens, UniProt P78545 1-371).
T5 sequence: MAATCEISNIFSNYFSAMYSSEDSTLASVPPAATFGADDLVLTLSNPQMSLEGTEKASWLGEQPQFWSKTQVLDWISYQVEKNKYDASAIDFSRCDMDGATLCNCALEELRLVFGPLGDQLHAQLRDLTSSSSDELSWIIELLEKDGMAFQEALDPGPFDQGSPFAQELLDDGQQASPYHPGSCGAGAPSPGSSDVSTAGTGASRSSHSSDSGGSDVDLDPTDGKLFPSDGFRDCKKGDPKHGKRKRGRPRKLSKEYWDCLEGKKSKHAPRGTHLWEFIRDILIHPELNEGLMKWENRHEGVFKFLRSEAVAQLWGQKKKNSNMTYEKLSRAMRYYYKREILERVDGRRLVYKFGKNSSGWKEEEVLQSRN
To be noted: protein: recombinant; tags: N-terminal GST; dsDNA, one strand shown. In a few lines: as §1

For another experiment, the target named is CRX (Homo sapiens, UniProt O43186 1-299). The note with it: protein: recombinant; tags: N-terminal GST; dsDNA, one strand shown. A digest of the protocol:
as §1

In the next experiment the target is ETV1 (Homo sapiens, UniProt P50549 1-477). The note with it: protein: recombinant; tags: N-terminal GST; dsDNA, one strand shown. A digest of the protocol:
as §1

In another experiment the target is T6, ERF (Homo sapiens, UniProt P50548 1-548).
T6 sequence: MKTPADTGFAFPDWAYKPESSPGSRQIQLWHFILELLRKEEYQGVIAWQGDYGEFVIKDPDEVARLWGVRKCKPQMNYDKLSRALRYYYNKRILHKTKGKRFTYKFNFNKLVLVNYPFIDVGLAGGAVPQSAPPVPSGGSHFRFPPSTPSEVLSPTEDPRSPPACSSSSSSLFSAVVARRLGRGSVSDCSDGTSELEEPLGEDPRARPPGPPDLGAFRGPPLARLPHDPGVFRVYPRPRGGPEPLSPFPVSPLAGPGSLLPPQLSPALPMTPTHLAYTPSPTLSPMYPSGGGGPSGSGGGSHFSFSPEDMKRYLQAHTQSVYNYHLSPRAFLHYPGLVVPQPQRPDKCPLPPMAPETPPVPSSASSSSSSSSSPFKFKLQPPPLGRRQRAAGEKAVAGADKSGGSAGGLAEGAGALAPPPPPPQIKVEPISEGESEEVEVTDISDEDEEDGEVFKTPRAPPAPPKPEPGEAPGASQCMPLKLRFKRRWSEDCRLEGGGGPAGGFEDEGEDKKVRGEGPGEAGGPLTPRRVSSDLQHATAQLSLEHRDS
To be noted: protein: recombinant; tags: N-terminal GST; dsDNA, one strand shown. In a few lines: as §1

In another experiment the target is T7, ETV3L (Homo sapiens, UniProt Q6ZN32 1-361).
T7 sequence: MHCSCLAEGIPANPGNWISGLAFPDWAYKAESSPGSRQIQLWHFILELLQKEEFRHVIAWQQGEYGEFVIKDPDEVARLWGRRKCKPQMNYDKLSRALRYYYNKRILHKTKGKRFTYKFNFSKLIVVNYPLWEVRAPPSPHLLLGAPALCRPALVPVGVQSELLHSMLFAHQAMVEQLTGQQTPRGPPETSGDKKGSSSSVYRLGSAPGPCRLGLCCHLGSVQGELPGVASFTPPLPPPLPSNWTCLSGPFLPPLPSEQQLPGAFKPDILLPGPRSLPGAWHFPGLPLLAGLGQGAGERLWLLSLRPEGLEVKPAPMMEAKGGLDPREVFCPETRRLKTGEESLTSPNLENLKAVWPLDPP
The note with it: protein: recombinant; tags: N-terminal GST; dsDNA, one strand shown. In a few lines: as §1

A further experiment addresses T8, ETS2 (Homo sapiens, UniProt P15036 1-469).
T8 sequence: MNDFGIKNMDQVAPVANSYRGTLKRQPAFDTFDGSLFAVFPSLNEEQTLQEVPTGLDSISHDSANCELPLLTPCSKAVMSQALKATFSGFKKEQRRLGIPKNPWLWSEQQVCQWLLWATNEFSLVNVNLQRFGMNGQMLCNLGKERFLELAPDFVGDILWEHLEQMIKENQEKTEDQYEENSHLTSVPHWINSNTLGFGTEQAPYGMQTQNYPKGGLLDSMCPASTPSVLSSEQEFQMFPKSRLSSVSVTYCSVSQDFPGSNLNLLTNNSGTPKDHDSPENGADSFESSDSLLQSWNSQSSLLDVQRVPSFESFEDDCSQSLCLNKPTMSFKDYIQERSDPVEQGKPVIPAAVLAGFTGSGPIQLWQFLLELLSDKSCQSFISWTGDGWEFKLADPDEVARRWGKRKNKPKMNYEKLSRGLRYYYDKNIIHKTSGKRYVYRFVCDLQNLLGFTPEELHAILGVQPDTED
The note with it: protein: recombinant; tags: N-terminal GST; dsDNA, one strand shown. A digest of the protocol: as §1

A further experiment concerns the target T9, SPDEF (Homo sapiens, UniProt O95238 1-335).
T9 sequence: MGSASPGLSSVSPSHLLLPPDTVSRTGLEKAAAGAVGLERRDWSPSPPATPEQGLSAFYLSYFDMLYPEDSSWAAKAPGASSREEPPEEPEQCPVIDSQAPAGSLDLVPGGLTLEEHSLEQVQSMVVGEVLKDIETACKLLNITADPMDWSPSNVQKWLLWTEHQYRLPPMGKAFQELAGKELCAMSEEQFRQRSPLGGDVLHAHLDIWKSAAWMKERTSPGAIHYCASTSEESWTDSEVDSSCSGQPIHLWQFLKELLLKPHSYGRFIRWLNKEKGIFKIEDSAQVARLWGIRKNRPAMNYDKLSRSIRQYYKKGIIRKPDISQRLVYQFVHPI
The note with it: protein: recombinant; tags: N-terminal GST; dsDNA, one strand shown. A digest of the protocol:
as §1

For a further experiment, the target named is T10, ETV7 (Homo sapiens, UniProt Q9Y603 1-341).
T10 sequence: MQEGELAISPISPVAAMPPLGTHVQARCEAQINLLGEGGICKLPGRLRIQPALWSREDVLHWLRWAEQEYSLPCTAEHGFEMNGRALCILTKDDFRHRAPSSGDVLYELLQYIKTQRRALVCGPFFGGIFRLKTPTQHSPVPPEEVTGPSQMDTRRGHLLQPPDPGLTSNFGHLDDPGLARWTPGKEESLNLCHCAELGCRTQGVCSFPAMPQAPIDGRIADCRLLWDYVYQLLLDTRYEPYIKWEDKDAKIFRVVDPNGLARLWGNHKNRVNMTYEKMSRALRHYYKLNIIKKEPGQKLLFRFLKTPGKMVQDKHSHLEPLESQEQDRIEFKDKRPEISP
To be noted: protein: recombinant; tags: N-terminal GST; dsDNA, one strand shown. In a few lines:
as §1

The next experiment addresses T11, ELF5 (Homo sapiens, UniProt Q9UKW6-2 1-255).
T11 sequence: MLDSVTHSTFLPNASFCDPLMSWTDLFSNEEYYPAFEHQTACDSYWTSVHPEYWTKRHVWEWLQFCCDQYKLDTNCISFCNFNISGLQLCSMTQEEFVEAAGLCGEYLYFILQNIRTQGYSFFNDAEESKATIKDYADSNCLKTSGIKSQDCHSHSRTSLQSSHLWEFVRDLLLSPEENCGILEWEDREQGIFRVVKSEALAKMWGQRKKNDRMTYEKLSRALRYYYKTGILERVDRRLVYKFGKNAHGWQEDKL
To be noted: protein: recombinant; tags: N-terminal GST; dsDNA, one strand shown. A digest of the protocol:
as §1

In the next experiment the target is T12, ETV3 (Homo sapiens, UniProt P41162-2 1-143).
T12 sequence: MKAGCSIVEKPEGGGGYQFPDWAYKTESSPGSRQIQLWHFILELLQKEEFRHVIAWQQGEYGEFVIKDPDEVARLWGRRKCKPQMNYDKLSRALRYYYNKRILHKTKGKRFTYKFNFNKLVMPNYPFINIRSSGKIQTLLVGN
To be noted: protein: recombinant; tags: N-terminal GST; dsDNA, one strand shown. A digest of the protocol:
as §1

In a further experiment the target is ETV6 (Homo sapiens, UniProt P41212 1-452). To be noted: protein: recombinant; tags: N-terminal GST; dsDNA, one strand shown. A digest of the protocol: as §1
Sequence of ETV6 (P41212 whole entry): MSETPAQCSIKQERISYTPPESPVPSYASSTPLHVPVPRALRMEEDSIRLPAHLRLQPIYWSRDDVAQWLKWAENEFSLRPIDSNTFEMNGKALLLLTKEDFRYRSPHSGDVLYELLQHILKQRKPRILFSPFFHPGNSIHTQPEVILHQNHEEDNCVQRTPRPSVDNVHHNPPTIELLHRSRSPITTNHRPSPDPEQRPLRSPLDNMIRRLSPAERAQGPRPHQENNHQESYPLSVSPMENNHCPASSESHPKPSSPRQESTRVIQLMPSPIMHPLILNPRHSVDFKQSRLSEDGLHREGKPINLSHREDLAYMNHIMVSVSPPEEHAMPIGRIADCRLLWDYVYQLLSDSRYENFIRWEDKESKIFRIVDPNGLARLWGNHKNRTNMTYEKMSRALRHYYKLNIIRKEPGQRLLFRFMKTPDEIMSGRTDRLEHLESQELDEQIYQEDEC

Consider one sequence from PMC7862700, “An all-to-all approach to the identification of sequence-specific readers for epigenetic DNA modifications on cytosine”.

Sequence of ELF4 (Q99607 whole entry): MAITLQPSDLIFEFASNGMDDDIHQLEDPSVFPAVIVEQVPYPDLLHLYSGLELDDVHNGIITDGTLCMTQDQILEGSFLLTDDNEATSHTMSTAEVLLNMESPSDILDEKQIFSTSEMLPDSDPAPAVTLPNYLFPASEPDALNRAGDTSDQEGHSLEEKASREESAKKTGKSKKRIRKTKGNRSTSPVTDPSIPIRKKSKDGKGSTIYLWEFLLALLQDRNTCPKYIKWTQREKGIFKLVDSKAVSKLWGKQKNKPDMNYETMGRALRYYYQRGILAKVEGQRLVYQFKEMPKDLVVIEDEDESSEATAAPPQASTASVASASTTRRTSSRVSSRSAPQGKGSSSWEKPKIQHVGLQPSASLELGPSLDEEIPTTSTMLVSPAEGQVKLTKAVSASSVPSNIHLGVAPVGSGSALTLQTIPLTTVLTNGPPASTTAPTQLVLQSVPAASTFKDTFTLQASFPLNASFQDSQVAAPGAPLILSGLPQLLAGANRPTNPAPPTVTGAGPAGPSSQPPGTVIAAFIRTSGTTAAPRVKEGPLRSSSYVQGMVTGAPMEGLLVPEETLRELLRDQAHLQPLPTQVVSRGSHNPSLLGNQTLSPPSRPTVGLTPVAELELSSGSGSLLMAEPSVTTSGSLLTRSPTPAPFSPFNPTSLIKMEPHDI
Sequence of HSF1 (Q00613 whole entry): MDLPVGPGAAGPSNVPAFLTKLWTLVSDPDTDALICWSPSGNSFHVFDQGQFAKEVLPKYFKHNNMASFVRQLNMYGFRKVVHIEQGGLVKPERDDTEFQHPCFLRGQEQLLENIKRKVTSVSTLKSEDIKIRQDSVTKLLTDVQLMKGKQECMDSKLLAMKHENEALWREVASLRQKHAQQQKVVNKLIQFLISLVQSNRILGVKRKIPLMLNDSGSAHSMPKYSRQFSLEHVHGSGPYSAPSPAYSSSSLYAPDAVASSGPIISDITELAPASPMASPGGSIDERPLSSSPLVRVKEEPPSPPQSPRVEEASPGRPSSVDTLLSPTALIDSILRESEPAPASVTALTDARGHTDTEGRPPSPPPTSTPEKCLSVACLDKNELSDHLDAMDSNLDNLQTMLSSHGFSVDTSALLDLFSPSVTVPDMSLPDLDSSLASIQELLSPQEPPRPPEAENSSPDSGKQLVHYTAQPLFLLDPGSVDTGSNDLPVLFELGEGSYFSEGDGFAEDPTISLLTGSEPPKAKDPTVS
Sequence of ETV5 (P41161 whole entry): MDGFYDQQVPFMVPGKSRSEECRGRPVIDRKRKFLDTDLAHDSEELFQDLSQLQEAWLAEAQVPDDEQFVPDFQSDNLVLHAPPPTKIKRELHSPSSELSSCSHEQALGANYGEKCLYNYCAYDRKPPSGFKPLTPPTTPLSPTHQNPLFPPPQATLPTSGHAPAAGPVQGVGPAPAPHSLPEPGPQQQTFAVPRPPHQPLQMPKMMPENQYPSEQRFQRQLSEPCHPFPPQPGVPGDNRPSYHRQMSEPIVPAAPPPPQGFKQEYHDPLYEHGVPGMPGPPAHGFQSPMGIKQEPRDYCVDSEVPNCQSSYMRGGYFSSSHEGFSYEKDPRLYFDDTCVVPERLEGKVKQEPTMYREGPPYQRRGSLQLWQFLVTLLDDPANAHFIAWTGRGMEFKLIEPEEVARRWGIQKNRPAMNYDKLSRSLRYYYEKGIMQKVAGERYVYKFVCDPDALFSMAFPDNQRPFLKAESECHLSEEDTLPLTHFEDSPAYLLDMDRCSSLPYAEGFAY
Sequence of ETV1 (P50549 whole entry): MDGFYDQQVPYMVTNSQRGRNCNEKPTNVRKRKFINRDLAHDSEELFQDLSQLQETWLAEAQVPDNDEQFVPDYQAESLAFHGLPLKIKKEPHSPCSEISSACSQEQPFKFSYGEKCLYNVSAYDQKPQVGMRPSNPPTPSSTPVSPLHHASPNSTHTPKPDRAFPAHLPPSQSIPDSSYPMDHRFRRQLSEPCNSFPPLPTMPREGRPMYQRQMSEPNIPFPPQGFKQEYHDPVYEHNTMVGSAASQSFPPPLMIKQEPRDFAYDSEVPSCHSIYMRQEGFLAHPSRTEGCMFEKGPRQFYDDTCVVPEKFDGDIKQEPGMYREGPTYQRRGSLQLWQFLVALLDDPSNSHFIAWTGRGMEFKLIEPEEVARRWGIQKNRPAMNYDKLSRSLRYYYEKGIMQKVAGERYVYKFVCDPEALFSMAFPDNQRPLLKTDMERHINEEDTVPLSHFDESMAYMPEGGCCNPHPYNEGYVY
Sequence of CRX (O43186 whole entry): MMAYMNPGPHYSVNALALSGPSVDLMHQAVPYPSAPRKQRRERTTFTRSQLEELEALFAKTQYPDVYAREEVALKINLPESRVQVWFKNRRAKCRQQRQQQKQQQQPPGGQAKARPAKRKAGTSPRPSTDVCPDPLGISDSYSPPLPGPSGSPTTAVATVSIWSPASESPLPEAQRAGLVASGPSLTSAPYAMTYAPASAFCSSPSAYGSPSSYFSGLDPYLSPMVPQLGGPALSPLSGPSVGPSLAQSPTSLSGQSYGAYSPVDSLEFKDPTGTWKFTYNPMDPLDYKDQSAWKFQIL

As to TTTCGG, the binding signal in the experiment with FEV was 1.15 fold enrichment (6-mer frequency, TF over GST control); in the experiment with ETV5, 1.13 fold enrichment (6-mer frequency, TF over GST control); with HSF1 it was 1.39 fold enrichment (6-mer frequency, TF over GST control); with SPIC, 1.05 fold enrichment (6-mer frequency, TF over GST control); in the experiment with ELF4 it was 1.21 fold enrichment (6-mer frequency, TF over GST control); with ELK4 it was 1.14 fold enrichment (6-mer frequency, TF over GST control). Also, the binding signal with ETV2 is 1.16 fold enrichment (6-mer frequency, TF over GST control); in the experiment with ELF3 it was 1.22 fold enrichment (6-mer frequency, TF over GST control); with CRX, 1.25 fold enrichment (6-mer frequency, TF over GST control); with ETV1 it was 1.31 fold enrichment (6-mer frequency, TF over GST control); with ERF it was 1.17 fold enrichment (6-mer frequency, TF over GST control); in the experiment with ETV3L it was 1.22 fold enrichment (6-mer frequency, TF over GST control). Moreover, the binding signal was 1.24 fold enrichment (6-mer frequency, TF over GST control) with ETS2; 1.21 fold enrichment (6-mer frequency, TF over GST control) in the experiment with SPDEF; 1.28 fold enrichment (6-mer frequency, TF over GST control) with ETV7; 1.21 fold enrichment (6-mer frequency, TF over GST control) with ELF5; 1.16 fold enrichment (6-mer frequency, TF over GST control) in the experiment with ETV3; 1.19 fold enrichment (6-mer frequency, TF over GST control) with ETV6.
